Results as given in PubChem BioAssay (NCATS).
Records with an inconclusive call do not appear. Active and inactive are the calls of the source. Unless noted, calls come from the whole dose curve; as a rule, active = well fitted curve in the direction sought with a large enough effect; inconclusive = small, poorly fitted or top-dose-only effect, or another doubt; inactive = no such curve, though single readings can be large; an effect the other way counts as inactive or inconclusive.

How the values were obtained:
[1] = target: Lysosomal acid glucosylceramidase (Homo sapiens) (UniProt P04062); test: Glucocerebrosidase-p2 (AID 348; in the data active = potency below about 10 µM; note: potency is the fitted concentration of half-maximal effect); conditions: purified GBA, blue fluorogenic substrate, 40 min
Procedure, shortened: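 Compounds titrated from 0.6 nM upwards against 0.2 nM enzyme in pH 5.9 citric acid/KH2PO4, taurocholate, tween-20; blue fluorogenic substrate 80 uM, 40 min room temperature, stopped and read Ex 365/Em 440 for AC50.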

[2] = AP1 Signaling Pathway (AID 357; active = well fitted curve in either direction with a large enough effect, not every such curve was filed as active;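 note: ME-180 reporter cells stimulated with EGF at its EC50 level; % is set by controls: 0 for no effect and ±100 for the full control effect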); conditions: ME-180 AP-1-bla reporter, EGF-induced, beta-lactamase ratio, 5 h; at 7.69 µM (top of the series) unless noted
Procedure, shortened: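 Read-out was the 460nm/530nm emission ratio (excitation 405nm) after CCF4 loading for 2.5 hours at room temperature. Cells carried an AP-1-driven beta-lactamase reporter, were stimulated with EC50 EGF plus compound for 5 hours, and AC50 values came from titrations.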

[3] = target: Cytochrome P450 1A2 (Homo sapiens) (UniProt P05177); test: p450-cyp1a2 (AID 410; calls by dose curve;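 note: -100% = full effect of reference inhibitor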); conditions: recombinant CYP1A2, luciferin-ME demethylation, luminescence; series mostly up to 11.4 µM
Procedure, shortened: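 Human CYP1A2 (20nM) demethylated Luciferin-ME at its Km (100uM) in 100mM KPO4. After 10 min compound preincubation, NADPH regeneration ran the reaction 60 min at room temperature. Luciferin was read by luminescence, normalized to 57 uM furafylline.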

[4] = Stat Signaling Pathway (AID 446; active = well fitted curve in either direction with a large enough effect, not every such curve was filed as active;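 note: ME-180 cervical cancer cells given 40 pM IL-6 alongside compound; SIE-controlled beta-lactamase reporter measured as 460/530 nm FRET emission ratio; % is set by controls: 0 for no effect and ±100 for the full control effect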); conditions: ME-180 (cervical carcinoma) SIE beta-lactamase reporter, IL-6 stimulated, 5 h; at 7.69 µM (top of the series) unless noted
Procedure, shortened: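 IL-6/STAT signaling read in ME-180 cells via an SIE beta-lactamase reporter. Stimulus was 40 pM IL-6 (its AC50) for 5 hrs, so both activation and inhibition register.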

[5] = target: Glucocorticoid receptor (Homo sapiens) (UniProt P04150); test: GR-GFP Redistribution (AID 450;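 active = compounds whose dose series gives a full or clear partial fitted curve of increased nuclear translocation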; note: potency is the fitted concentration of half-maximal effect); conditions: U2OS GR-GFP nuclear translocation, laser cytometry, 2 h
[6] = target: Glucocorticoid receptor (Homo sapiens) (UniProt P04150); test: GR-EFC Redistribution (AID 451; calls by dose curve; note: potency is the fitted concentration of half-maximal effect); conditions: CHO-K1 GR-EFC translocation, beta-gal luminescence, 2 h
Procedure, shortened: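 CHO-K1 cells stably expressing nuclear-localized β-gal enzyme acceptor and GR fused C-terminally to the enzyme donor fragment; ligand-driven nuclear translocation restores β-gal by complementation. Compounds titrated up to 46 uM final, 2 h at 37 °C; luminescence read.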

[7] = target: Mitogen-activated protein kinase 10 (Mus musculus) (UniProt Q61831); test: JNK3 AlphaScreen Assay (AID 530; active = well fitted curve in either direction with a large enough effect, not every such curve was filed as active;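 note: kinase came from lysate of stimulated human HepG2 cells; signal reports phosphorylation of biotinylated GST-cJun 1-79 at Ser73 with 10 µM ATP; % is set by controls: 0 for no effect and ±100 for the full control effect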); conditions: JNK3 lysate, c-Jun phosphorylation; series mostly up to 57.1 µM
Procedure, shortened: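 JNK3 came from HepG2 lysates pre-activated with IL-1beta and TNF-alpha and phosphorylated biotinylated GST-cJun (1-79) at 10 uM ATP, pH 7.6, room temperature. Compounds were titrated. AlphaScreen signal used anti-phospho-cJun (Ser73) antibody.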

[8] = target: 3',5'-cyclic-AMP phosphodiesterase 4B (Homo sapiens) (UniProt Q07343); test: qHTS Assay for Inhibitors of PDE-IV (AID 607; active = well fitted activation curve with a large enough effect in the main read-out, with a control signal flat, not every such curve was filed as active; note: % of control where 0% means no effect); conditions: HEK293 ACTOne CNG channel cells, membrane potential fluorescence; series mostly up to 22.9 µM
Procedure, shortened: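 Live HEK293 cells with a modified cyclic nucleotide-gated (CNG) channel report intracellular cAMP via membrane-potential dye fluorescence (ex 535/em 590 nm). Endogenous PDE-IV was targeted. Compounds were tested at up to 22.9 uM final; RO 20-1724 100 uM served as control.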

[9] = target: ATP-dependent 6-phosphofructokinase (Trypanosoma brucei brucei) (UniProt O15648); test: qHTS Assay to Find Inhibitors of T. brucei phosphofructokinase: hit validation (AID 492961);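 note: luminescence reports ADP formed as PFK phosphorylates fructose-6-phosphate with ATP; % is set by controls: 0 for no effect and ±100 for the full control effect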; conditions: T. brucei PFK, ADP-Glo luminescence; series mostly up to 51.4 µM
Procedure, shortened: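 Percent activity derived from corrected luminescence, normalized between 0x and 1x enzyme controls, then fitted to concentration-response curves. Conditions: 1.25 nM PFK, 0.1 mM ATP, 0.5 mM F6P, 45 min RT.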

[10] = target: Ubiquitin carboxyl-terminal hydrolase 1 (Homo sapiens) (UniProt O94782); test: Inhibitors of USP1/UAF1: Pilot qHTS (AID 504865); conditions: purified USP1/UAF1, Ub-rhodamine cleavage fluorescence; series mostly up to 114 µM;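 note: rhodamine fluorescence freed from ubiquitin-rhodamine substrate followed over time; top concentration of the series differs between compounds; % is set by controls: 0 for no effect and ±100 for the full control effect; nearly all actives have a fitted effect of over 35% in size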
Procedure, shortened: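 Deubiquitinase activity followed as kinetic rhodamine fluorescence release from 150 nM Ub-Rho. 1 nM USP1/UAF1 with compound, after 15 min room-temperature preincubation, in HEPES pH 7.8 buffer containing TCEP, EDTA, BSA and Tween-20.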

[11] = target: Luciferin 4-monooxygenase (Photinus pyralis) (UniProt P08659); test: Biochemical firefly luciferase enzyme assay for NPC (AID 624030);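 note: purified P. pyralis luciferase at 10 nM with luciferin and ATP substrate; 0% = DMSO and -100% = full luciferase inhibition by PTC124 control; nearly all actives have a fitted effect of over 70% in size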; conditions: purified P. pyralis luciferase, luminescence, 5 min; series mostly up to 58.6 µM
Procedure, shortened: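 Counter-screen for direct inhibition of the luciferase enzyme by approved-drug library compounds, run at 10 nM enzyme in 50 mM Tris acetate (final). Luminescence was read within 5 min of enzyme-buffer addition and normalized to PTC124 versus DMSO (0%).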

[12] = S16 Schwann cell viability assay (CellTiter-Glo assay) (AID 624031); conditions: S16 rat Schwann cells viability, 24 h; series mostly up to 57.5 µM;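 note: cellular ATP luminescence as a viability measure; plate controls were DMSO-treated cells for no effect and cell-free wells for full effect; nearly all actives have a fitted effect of over 70% in size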
Procedure, shortened: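 Native S16 Schwann cells (rat), serum-containing medium, overnight attachment then 24 h drug exposure at 37 °C/5% CO2. CellTiter-Glo ATP signal; normalized to cell-free and vehicle wells.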

[13] = S16 Schwann cell PMP22 intronic element firefly luciferase assay (AID 624032); conditions: S16 rat Schwann cells, PMP22 element FLuc, 24 h; series mostly up to 57.5 µM;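 note: plate controls were DMSO for no effect and PTC124 positive control mean for full effect; nearly all actives have a fitted effect of over 30% in size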
Procedure, shortened: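 Rat S16 Schwann cells stably carrying a PMP22 intronic element-driven Fluc reporter were seeded overnight, then exposed to compounds for 24 h at 37 °C. Luminescence was normalized to PTC124 (positive control) and DMSO (0% activity).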

[14] = S16 Schwann cell PMP22 intronic element beta-lactamase assay (AID 624044; calls by dose curve;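 note: 0% = DMSO and -100% = potassium clavulanate positive control; nearly all actives have a fitted effect of over 15% in size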); conditions: S16 rat Schwann cells, PMP22 element beta-lactamase FRET, 24 h; series mostly up to 38.3 µM
Procedure, shortened: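 Rat S16 Schwann cells with beta-Lac driven by a PMP22 intronic element, compound-treated 24 h at 37 °C. LiveBLAzer FRET B/G read: 460 nm normalized to potassium clavulanate vs DMSO; 535 nm FRET as viability; concentration-effect curves classified.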

7G8 = test: qHTS profiling for inhibitors of Plasmodium falciparum proliferation (AID 504749);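 note: 0% = DMSO vehicle and full inhibition = artemisinin control; nearly all actives have a fitted effect of over 60% in size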; conditions: P. falciparum in erythrocytes, SYBR Green DNA, 72 h; series mostly up to 28.7 µM
Procedure, shortened: (§1)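 P. falciparum-infected erythrocytes (0.3% parasitemia, 2.5% hematocrit final) were exposed to compounds for 72 h at 37 C in 5% CO2, then lysed with SYBR Green buffer overnight at room temperature; parasite DNA fluorescence was normalized to artemisinin and DMSO controls.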

AA1029 = test: as above; conditions: P. falciparum in erythrocytes, SYBR Green DNA, 72 h; series mostly up to 28.7 µM
Procedure, shortened: as §1

AS120 = test: as above; conditions: P. falciparum in erythrocytes, SYBR Green DNA, 72 h; series mostly up to 28.7 µM
Procedure, shortened: as §1

ATS189 = test: as above; conditions: P. falciparum in erythrocytes, SYBR Green DNA, 72 h; series mostly up to 28.7 µM
Procedure, shortened: as §1

C2A = test: as above; conditions: P. falciparum in erythrocytes, SYBR Green DNA, 72 h; series mostly up to 28.7 µM
Procedure, shortened: as §1

CP185 = test: as above; conditions: P. falciparum in erythrocytes, SYBR Green DNA, 72 h; series mostly up to 28.7 µM
Procedure, shortened: as §1

CP191 = test: as above; conditions: P. falciparum in erythrocytes, SYBR Green DNA, 72 h; series mostly up to 28.7 µM
Procedure, shortened: as §1

CP192 = test: as above; conditions: P. falciparum in erythrocytes, SYBR Green DNA, 72 h; series mostly up to 28.7 µM
Procedure, shortened: as §1

CP194 = test: as above; conditions: P. falciparum in erythrocytes, SYBR Green DNA, 72 h; series mostly up to 28.7 µM
Procedure, shortened: as §1

CP201 = test: as above; conditions: P. falciparum in erythrocytes, SYBR Green DNA, 72 h; series mostly up to 28.7 µM
Procedure, shortened: as §1

CP203 = test: as above; conditions: P. falciparum in erythrocytes, SYBR Green DNA, 72 h; series mostly up to 28.7 µM
Procedure, shortened: as §1

CP211 = test: as above; conditions: P. falciparum in erythrocytes, SYBR Green DNA, 72 h; series mostly up to 28.7 µM
Procedure, shortened: as §1

CP217 = test: as above; conditions: P. falciparum in erythrocytes, SYBR Green DNA, 72 h; series mostly up to 28.7 µM
Procedure, shortened: as §1

CP237 = test: as above; conditions: P. falciparum in erythrocytes, SYBR Green DNA, 72 h; series mostly up to 28.7 µM
Procedure, shortened: as §1

CP238 = test: as above; conditions: P. falciparum in erythrocytes, SYBR Green DNA, 72 h; series mostly up to 28.7 µM
Procedure, shortened: as §1

CP247 = test: as above; conditions: P. falciparum in erythrocytes, SYBR Green DNA, 72 h; series mostly up to 28.7 µM
Procedure, shortened: as §1

CP250 = test: as above; conditions: P. falciparum in erythrocytes, SYBR Green DNA, 72 h; series mostly up to 28.7 µM
Procedure, shortened: as §1

CP252 = test: as above; conditions: P. falciparum in erythrocytes, SYBR Green DNA, 72 h; series mostly up to 28.7 µM
Procedure, shortened: as §1

CP256 = test: as above; conditions: P. falciparum in erythrocytes, SYBR Green DNA, 72 h; series mostly up to 28.7 µM
Procedure, shortened: as §1

Sequence of Glucocorticoid receptor (Homo sapiens) (P04150 whole entry, looked up, the tested form may be a part): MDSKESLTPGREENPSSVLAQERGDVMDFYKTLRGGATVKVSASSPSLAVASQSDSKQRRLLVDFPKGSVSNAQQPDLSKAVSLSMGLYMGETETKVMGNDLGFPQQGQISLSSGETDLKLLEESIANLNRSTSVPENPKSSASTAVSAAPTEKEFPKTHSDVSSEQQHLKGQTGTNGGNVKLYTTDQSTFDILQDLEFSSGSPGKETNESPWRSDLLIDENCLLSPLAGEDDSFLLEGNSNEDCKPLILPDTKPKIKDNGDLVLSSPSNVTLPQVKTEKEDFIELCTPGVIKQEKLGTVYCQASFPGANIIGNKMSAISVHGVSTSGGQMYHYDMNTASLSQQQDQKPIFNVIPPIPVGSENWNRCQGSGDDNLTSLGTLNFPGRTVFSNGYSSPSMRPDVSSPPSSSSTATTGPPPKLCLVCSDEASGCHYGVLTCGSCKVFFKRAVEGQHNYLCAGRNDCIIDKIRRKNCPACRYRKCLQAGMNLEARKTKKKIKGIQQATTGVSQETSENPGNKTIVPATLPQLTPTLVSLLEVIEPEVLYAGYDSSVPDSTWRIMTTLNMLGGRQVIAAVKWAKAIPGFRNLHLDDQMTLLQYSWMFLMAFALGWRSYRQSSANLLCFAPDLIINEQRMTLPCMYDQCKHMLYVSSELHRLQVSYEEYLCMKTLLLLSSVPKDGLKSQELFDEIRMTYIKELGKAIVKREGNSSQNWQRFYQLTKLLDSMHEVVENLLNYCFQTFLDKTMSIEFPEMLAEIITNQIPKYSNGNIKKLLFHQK
Sequence of Ubiquitin carboxyl-terminal hydrolase 1 (Homo sapiens) (O94782 whole entry, looked up): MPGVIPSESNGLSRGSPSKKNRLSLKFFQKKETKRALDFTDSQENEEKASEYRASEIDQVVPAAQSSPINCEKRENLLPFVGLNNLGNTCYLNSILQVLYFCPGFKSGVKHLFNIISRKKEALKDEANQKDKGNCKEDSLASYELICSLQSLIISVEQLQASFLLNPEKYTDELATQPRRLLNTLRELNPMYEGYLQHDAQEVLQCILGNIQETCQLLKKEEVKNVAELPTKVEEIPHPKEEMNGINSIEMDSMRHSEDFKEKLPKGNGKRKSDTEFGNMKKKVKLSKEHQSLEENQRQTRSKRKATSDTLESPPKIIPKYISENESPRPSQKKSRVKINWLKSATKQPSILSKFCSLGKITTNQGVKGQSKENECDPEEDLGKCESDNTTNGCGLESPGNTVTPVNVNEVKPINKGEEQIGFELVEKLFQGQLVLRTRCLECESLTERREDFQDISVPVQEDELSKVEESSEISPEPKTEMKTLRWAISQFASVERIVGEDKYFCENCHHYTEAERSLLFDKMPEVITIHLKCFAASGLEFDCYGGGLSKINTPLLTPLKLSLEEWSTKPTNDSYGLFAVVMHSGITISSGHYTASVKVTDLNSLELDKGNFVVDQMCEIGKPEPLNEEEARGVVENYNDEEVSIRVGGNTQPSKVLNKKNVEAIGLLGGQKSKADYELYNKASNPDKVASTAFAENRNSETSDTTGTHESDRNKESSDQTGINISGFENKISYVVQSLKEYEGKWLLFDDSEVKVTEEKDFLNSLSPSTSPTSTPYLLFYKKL
Sequence of Cytochrome P450 1A2 (Homo sapiens) (P05177 whole entry, looked up): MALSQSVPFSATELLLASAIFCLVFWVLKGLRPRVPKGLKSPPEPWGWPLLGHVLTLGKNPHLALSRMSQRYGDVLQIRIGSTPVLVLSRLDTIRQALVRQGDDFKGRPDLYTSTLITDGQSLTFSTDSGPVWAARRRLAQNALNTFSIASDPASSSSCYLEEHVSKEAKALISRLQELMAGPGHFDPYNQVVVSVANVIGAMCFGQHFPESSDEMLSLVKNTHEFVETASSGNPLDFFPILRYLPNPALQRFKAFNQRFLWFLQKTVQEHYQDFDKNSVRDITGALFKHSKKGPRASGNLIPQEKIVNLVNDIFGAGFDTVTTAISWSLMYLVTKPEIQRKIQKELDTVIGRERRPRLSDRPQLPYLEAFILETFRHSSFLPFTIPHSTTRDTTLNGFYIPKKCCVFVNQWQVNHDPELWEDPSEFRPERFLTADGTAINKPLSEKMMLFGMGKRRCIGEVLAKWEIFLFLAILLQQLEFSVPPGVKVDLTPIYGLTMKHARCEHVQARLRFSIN
Sequence of Luciferin 4-monooxygenase (Photinus pyralis) (P08659 whole entry, looked up): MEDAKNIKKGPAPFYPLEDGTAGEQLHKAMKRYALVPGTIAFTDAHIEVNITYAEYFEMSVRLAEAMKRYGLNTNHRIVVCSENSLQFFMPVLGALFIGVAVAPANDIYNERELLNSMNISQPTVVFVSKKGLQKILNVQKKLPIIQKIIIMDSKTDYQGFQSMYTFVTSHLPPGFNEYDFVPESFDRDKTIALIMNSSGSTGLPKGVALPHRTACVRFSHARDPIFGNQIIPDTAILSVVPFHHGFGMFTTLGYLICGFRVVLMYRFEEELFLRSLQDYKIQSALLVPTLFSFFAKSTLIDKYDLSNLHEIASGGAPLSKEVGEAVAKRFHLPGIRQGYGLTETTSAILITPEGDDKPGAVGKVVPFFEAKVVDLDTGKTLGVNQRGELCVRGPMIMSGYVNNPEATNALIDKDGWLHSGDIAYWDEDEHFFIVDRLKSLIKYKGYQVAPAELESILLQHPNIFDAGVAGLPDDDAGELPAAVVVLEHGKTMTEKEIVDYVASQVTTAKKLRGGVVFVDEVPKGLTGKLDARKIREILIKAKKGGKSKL
Sequence of 3',5'-cyclic-AMP phosphodiesterase 4B (Homo sapiens) (Q07343 whole entry, looked up): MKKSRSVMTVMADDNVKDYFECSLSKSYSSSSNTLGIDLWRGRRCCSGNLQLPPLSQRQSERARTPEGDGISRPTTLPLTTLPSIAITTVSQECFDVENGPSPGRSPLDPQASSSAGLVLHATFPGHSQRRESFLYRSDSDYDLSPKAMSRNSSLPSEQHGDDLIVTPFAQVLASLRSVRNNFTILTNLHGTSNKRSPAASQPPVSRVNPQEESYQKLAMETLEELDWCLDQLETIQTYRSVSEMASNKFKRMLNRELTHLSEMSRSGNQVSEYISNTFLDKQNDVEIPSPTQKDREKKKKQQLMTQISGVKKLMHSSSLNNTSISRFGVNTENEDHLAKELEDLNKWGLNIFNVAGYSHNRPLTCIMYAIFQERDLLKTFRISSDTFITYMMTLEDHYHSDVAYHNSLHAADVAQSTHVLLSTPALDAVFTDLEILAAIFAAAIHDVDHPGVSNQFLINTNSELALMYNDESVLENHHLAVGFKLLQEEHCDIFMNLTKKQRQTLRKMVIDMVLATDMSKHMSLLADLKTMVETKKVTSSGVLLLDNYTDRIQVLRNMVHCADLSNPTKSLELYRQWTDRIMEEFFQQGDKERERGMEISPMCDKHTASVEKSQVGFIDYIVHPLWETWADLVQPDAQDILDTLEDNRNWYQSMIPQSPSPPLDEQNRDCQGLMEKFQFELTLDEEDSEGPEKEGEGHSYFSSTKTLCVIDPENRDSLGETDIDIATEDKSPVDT
Sequence of Lysosomal acid glucosylceramidase (Homo sapiens) (P04062 whole entry, looked up): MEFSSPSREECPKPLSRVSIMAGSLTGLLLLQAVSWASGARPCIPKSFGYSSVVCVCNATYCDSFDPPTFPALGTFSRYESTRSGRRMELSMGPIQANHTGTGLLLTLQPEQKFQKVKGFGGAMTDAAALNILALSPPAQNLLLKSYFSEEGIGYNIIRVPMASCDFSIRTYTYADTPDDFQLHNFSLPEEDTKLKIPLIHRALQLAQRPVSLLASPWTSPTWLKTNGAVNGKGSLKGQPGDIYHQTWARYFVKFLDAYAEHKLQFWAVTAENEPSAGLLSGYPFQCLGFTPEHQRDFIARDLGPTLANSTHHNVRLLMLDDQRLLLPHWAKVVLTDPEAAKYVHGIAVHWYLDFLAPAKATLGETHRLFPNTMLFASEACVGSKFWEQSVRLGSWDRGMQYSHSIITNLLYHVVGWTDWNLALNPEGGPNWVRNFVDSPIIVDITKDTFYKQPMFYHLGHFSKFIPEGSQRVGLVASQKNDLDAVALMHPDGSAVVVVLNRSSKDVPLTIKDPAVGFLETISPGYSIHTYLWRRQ
Sequence of ATP-dependent 6-phosphofructokinase (Trypanosoma brucei brucei) (O15648 whole entry, looked up): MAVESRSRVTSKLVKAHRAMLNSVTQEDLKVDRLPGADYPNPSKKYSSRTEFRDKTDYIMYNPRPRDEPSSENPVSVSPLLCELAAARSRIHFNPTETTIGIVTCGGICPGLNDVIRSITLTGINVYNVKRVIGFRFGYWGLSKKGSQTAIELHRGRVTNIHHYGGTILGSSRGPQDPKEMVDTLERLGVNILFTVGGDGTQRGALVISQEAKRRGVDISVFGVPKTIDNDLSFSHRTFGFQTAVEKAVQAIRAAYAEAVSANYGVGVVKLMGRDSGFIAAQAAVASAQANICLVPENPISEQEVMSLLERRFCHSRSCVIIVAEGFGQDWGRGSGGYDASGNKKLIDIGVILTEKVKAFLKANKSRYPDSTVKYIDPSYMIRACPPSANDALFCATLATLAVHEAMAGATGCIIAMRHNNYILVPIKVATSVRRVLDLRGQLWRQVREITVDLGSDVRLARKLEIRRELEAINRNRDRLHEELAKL

C[N+]1(C)C2CC[C@H]1CC(OC(=O)[C@@H](CO)c1ccccc1)C2 (stereo partly drawn)
inactive: Potency [1] > 11.4 µM | activity change, negative = inhibition [2] 4% | Potency [3] | activity, negative = inhibition [4] 7.35% | Potency [5] > 46 µM | Potency [6] > 9.22 µM | activity change, negative = inhibition [7] 2.63% [at 11.4 µM] | outcome [8] | outcome [9] | Potency [10] | outcome [11] | outcome [12] | outcome [13] | outcome [14] | Potency (7G8) | Potency (AA1029) | Potency (AS120) | Potency (ATS189) | Potency (C2A) | Potency (CP185) | Potency (CP191) | Potency (CP192) | Potency (CP194) | Potency (CP201) | Potency (CP203) | Potency (CP211) | Potency (CP217) | Potency (CP237) | Potency (CP238) | Potency (CP247) | Potency (CP250) | Potency (CP252) | Potency (CP256)
